From PubChem BioAssay (NCATS) come the findings set out here.

Values joined by “and” are separate entries in the source; they are usually repeats but may differ in a detail not shown here. Equal entries are not always repeated. Inconclusive results are not listed. Active and inactive are the calls of the source. Unless noted, calls follow the shape of the full dose curve.

The target in experiment [1] is Estrogen receptor (Homo sapiens) (UniProt P03372). In words: qHTS assay for small molecule antagonists of estrogen receptor alpha signaling (AID 588513; active = well fitted curve in the direction sought with a large enough effect in the signal ratio, with a control signal flat, not every such curve was filed as active; the % refers to the signal ratio; also: % is scaled to controls: 0 for no effect and ±100 for the full control effect). In short, it runs like this:
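Beta-lactamase reporter, antagonist mode, HEK 293 GripTite cells; 0.5nM E2 stimulus, 18 h, 37 C; CCF4 dye 2 h RT; fluorescence. IC50 and efficacy from Hill fits, normalized to E2 and DMSO.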
In general terms: qHTS replaces the single test concentration by a dilution series.

For experiment [2] the target is unchanged. In words: qHTS assay for small molecule agonists of estrogen receptor alpha signaling (AID 588514).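 Also: 0% = vehicle only and 100% = reference agonist; nearly all actives have a fitted effect of over 70% in size.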 In outline: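 EC50 and efficacy came from Hill fits of beta-lactamase reporter signal (CCF4 dye, 2 h at room temperature) scaled between DMSO and 20 nM 17-beta-estradiol. Agonist mode: HEK293 ER-alpha-UAS-bla cells in charcoal/dextran-stripped serum medium, 18 h compound exposure at 37 C.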

Experiment [3] in a line: qHTS assay for small molecule antagonists of peroxisome proliferator-activated receptor delta signaling (AID 588535).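 Also: cells co-treated with a PPAR-delta agonist as stimulator during compound exposure.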 Conditions: HEK293T PPARd-UAS-bla, beta-lactamase FRET ratio, 18 h; 460 nm channel. In short, it runs like this:
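Fluorescence from CCF4-loaded GeneBLAzer PPAR-delta-UAS-bla HEK293T cells (2 hrs RT loading) quantified reporter inhibition after an 18 hr, 37 C compound exposure across a titration.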

Experiment [4] deals with Peroxisome proliferator-activated receptor gamma (Homo sapiens) (UniProt P37231). In words: qHTS assay for small molecule agonists of peroxisome proliferator-activated receptor gamma signaling (AID 588536; active = well fitted curve in the direction sought with a large enough effect in the signal ratio, with a control signal flat, not every such curve was filed as active; the % refers to the signal ratio;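 also: 0% = DMSO basal wells and 100% = rosiglitazone at 2 µM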). In outline: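 This is an agonist-mode beta-lactamase reporter assay in HEK293 PPAR-gamma-UAS-bla cells with 1% charcoal/dextran FBS. Compound titrations ran 16 h at 37 C before CCF4 detection. EC50 and efficacy are Hill fits scaled to 2 uM rosiglitazone (100%) and DMSO basal.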

For experiment [5], the target named is Vitamin D3 receptor (Homo sapiens) (UniProt P11473). In words: qHTS assay for small molecule antagonists of vitamin D receptor signaling (AID 588541).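 Also: receptor activated by calcitriol during compound treatment; series mostly up to about 77 µM; % is scaled to controls: 0 for no effect and ±100 for the full control effect.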 In short, it runs like this:
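VDR-UAS-bla HEK293T cells in 2% charcoal-stripped FBS were stimulated with 1-alpha,25-dihydroxyvitamin D3 (3 nM final) plus compound for 16 h at 37 C. The beta-lactamase CCF4 readout was normalized to 50 nM agonist and DMSO, and Hill fits gave IC50.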

Experiment [6] has the same target. Kind of experiment: qHTS assay for small molecule agonists of vitamin D receptor signaling (AID 588543).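 Also: 0% = DMSO basal and 100% = reference agonist control.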 In short, it runs like this:
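β-lactamase reporter, VDR-UAS-bla HEK293T, agonist mode. Cells plated 5 h at 37 °C, compound titration 16 h at 37 °C, CCF4 dye 2 h RT, ratio 460/530 nm. Hill fit → EC50, efficacy vs 50 nM 1α,25-(OH)2D3.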

Experiment [7] is described as follows: qHTS assay for small molecule agonists of retinoid X receptor alpha signaling (AID 588544).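 As to activation: 0% = DMSO basal wells and 100% = reference agonist.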 Particulars: HEK293T RXRa-UAS-bla, beta-lactamase reporter, 18 h; 530 nm emission.
In experiment [8] the target is Retinoic acid receptor RXR-alpha (Homo sapiens) (UniProt P19793). Described as above.
Experiment [9] concerns the target Thyroid hormone receptor beta (Homo sapiens) (UniProt P10828). In words: qHTS assay for small molecule agonists of thyroid hormone receptor beta signaling (AID 588545).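 Also: 0% = DMSO only and 100% = 10 nM T3.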 In outline:
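Stimulation of a TR-driven beta-lactamase reporter was quantified in GripTite HEK 293 cells. Compound series ran for 18 hrs; curves were normalized to T3 and DMSO controls and fitted to yield EC50.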

A short description of experiment [10]: qHTS assay for small molecule antagonists of retinoid X receptor alpha signaling (AID 588546; active = well fitted inhibition curve with a large enough effect in the signal ratio, with a control signal flat, not every such curve was filed as active; the % refers to the signal ratio;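 also: cells stimulated with 9-cis-retinoic acid as agonist; % is scaled to controls: 0 for no effect and ±100 for the full control effect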). Conditions: HEK293T RXRa-UAS-bla, beta-lactamase ratio, antagonist mode; measured here: W530 green channel, cytotoxicity proxy. In outline:
(§1)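 Beta-lactamase reporter inhibition, read as CCF4 fluorescence ratio (ex 405, em 460/530 nm) after 2 h at RT. HEK293T UAS-bla cells, 2500/well, were stimulated with 9-cis-RA at 500 or 100 nM final alongside test compound for 18 h at 37 C.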

For experiment [11], the target named is Retinoic acid receptor RXR-alpha (Homo sapiens) (UniProt P19793). The description is as above. Conditions: HEK293T RXRa-UAS-bla, beta-lactamase ratio, antagonist mode. In outline: as §1
Experiment [12] in a line: qHTS assay for small molecule activators of the nuclear factor-kappa B (NF-kB) signaling pathway (AID 651749; active = well fitted activation curve with a large enough effect in the signal ratio; the % refers to the signal ratio; also: series mostly up to about 77 µM; % of control where 0% means no effect). Conditions: NF-kB-bla ME-180 cells, beta-lactamase FRET ratio, 16 h; activation: stronger effect = higher value. In outline: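 In this qHTS format, compounds acting as activators increase NF-kB-driven beta-lactamase in ME-180 cells, measured as disrupted FRET after 16 hr exposure at 37C and 5% CO2.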

A short description of experiment [13]: qHTS assay for environmental chemicals that activate the Aryl hydrocarbon Receptor (AhR) signaling pathway (AID 651777; active = well fitted curve in the direction sought with a large enough effect; an effect the other way counts as inactive or inconclusive; also: % of control where 0% means no effect; nearly all actives have a fitted effect of over 15% in size). Conditions: 1A2-DRE human hepatoma cells, luciferase, 24 h; activation: stronger effect = higher value. In outline: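 Induction of CYP1A2 transcription through AhR is detected by luciferase in 1A2-DRE hepatoma cells. Compounds or DMSO act for 24 hr at 37 C before a 30 min One-Glo step at room temperature.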

Experiment [14] concerns the target Peroxisome proliferator-activated receptor alpha (Homo sapiens) (UniProt Q07869). Kind of experiment: qHTS assay for small molecule agonists of the peroxisome proliferator-activated receptor alpha (PPARalpha) signaling pathway (AID 651778; active = well fitted curve in the direction sought with a large enough effect; an effect the other way counts as inactive or inconclusive; also: % of control where 0% means no effect). Conditions: PathHunter PPARalpha complementation, chemiluminescence, 6 h; max response: stronger effect = higher value. In short, it runs like this:
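Enzyme-fragment complementation assay in which ligand-bound PPARalpha translocates and forms an active enzyme that generates chemiluminescence. Cells were plated overnight, exposed to compound for 6 hr at 37 C, and then given detection reagent for 60 min at room temperature.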

Experiment [15] can be described thus: qHTS assay for small molecule agonists of the antioxidant response element (ARE) signaling pathway measured by Nrf2-dependant transcriptional activity - cell viability counter screen (AID 720653; active = well fitted curve in the direction sought with a large enough effect in the repeat runs; an effect the other way counts as inactive or inconclusive; also: % is scaled to controls: 0 for no effect and ±100 for the full control effect). Particulars: ARE-bla HepG2 viability, CellTiter-Glo ATP luminescence, 16 h; max response: stronger effect = lower value. In short, it runs like this:
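ARE-bla HepG2 cells treated with compounds for 16 h at 37C; this counter screen measures viability as intracellular ATP by CellTiter-Glo luminescence after 30 min at room temperature.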

Experiment [16] in a line: qHTS assay for cell viability of HEK293 cells (AID 743288; active = well fitted curve in the direction sought with a large enough effect; an effect the other way counts as inactive or inconclusive; also: % is scaled to controls: 0 for no effect and ±100 for the full control effect; nearly all actives have a fitted effect of over 50% in size). Particulars: ATP luminescence (CellTiter-Glo), 18 h; max response: stronger effect = lower value. In outline: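 ATP luminescence (CellTiter-Glo) reports metabolically competent cell number after parental HEK293 cells, 2,000/well, were treated with DMSO-dissolved compounds for 18 h at 37 C; reagent incubation 30 min, room temperature.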

Experiment [17] can be described thus: qHTS assay for cell viability of the p53RE-bla HCT-116 cell line (AID 743292; active = well fitted curve in the direction sought with a large enough effect; an effect the other way counts as inactive or inconclusive; also: % is scaled to controls: 0 for no effect and ±100 for the full control effect; nearly all actives have a fitted effect of over 55% in size). In short, it runs like this: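 In this qHTS counter-screen, metabolically competent p53RE-bla HCT-116 cells were counted via their ATP content. Compounds were applied for 16 h at 37 C and luciferase-coupled luminescence was measured.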
Experiment [18] addresses Nuclear receptor subfamily 1 group I member 2 (Rattus norvegicus) (UniProt Q9R1A7). In words: qHTS assay for small molecule activators of the rat pregnane X receptor (rPXR) signaling pathway (AID 651751; call rule not given here; also: 0% is about no effect). Particulars: rPXR reporter cells, luciferase (One-Glo), 24 h.
Experiment [19] is described as follows: qHTS assay for small molecule activators of the human pregnane X receptor (PXR) signaling pathway (AID 720659; call rule not given here; also: 0% is about no effect).
The target in experiment [20] is Peroxisome proliferator-activated receptor gamma (Homo sapiens) (UniProt P37231). Kind of experiment: qHTS assay for small molecule antagonists of peroxisome proliferator-activated receptor gamma signaling (AID 588537; active = well fitted inhibition curve with a large enough effect in the signal ratio, with a control signal flat, not every such curve was filed as active; the % refers to the signal ratio;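 also: reporter cells co-stimulated with 50 nM rosiglitazone agonist during compound treatment; % of control where 0% means no effect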). In short, it runs like this: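 Fluorescence at 460 and 530 nm (405 nm excitation) reported beta-lactamase cleavage of CCF4 after 2 h room-temperature loading. HEK293 reporter cells in 1% charcoal/dextran-treated FBS had received compound and rosiglitazone for 16 h.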

Retinoic acid receptor RXR-alpha (Homo sapiens), sequence (P19793 whole entry, looked up): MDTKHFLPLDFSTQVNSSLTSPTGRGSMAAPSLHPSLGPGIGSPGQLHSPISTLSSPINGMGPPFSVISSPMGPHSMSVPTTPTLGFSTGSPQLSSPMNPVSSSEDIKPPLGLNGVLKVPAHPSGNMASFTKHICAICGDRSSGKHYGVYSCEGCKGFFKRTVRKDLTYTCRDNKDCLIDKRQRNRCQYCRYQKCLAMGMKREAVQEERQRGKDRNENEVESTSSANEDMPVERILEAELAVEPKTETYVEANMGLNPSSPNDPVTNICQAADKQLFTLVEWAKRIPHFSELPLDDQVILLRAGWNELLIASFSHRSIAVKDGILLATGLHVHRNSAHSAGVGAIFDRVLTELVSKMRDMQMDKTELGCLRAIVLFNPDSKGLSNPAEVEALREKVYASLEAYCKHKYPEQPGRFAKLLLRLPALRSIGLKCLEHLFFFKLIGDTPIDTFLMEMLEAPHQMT
Thyroid hormone receptor beta (Homo sapiens), sequence (P10828 whole entry, looked up): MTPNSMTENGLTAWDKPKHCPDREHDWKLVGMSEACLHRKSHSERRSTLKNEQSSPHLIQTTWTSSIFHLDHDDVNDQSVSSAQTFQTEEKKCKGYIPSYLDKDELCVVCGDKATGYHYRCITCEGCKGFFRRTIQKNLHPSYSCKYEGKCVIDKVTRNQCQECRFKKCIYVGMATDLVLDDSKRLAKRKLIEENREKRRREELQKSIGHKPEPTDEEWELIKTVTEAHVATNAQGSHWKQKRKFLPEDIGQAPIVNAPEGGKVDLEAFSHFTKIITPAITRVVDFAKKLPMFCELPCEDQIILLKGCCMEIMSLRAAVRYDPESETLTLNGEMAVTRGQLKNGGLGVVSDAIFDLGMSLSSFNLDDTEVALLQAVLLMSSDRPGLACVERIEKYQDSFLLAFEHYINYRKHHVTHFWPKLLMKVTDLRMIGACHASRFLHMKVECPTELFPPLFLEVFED
Nuclear receptor subfamily 1 group I member 2 (Rattus norvegicus), sequence (Q9R1A7 whole entry, looked up): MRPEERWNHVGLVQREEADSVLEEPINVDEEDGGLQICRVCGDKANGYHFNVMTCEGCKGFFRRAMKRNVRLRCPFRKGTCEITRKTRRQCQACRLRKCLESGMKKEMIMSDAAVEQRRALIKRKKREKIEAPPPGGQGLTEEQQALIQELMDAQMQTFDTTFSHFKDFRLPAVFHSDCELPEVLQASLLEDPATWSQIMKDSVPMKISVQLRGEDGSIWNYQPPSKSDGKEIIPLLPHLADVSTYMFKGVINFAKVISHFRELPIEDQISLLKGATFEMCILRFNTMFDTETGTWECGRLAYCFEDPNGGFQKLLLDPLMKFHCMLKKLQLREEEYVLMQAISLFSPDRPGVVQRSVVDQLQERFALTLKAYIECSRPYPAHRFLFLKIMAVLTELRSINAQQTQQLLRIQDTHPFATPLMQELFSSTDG
Peroxisome proliferator-activated receptor alpha (Homo sapiens), sequence (Q07869 whole entry, looked up, the tested form may be a part): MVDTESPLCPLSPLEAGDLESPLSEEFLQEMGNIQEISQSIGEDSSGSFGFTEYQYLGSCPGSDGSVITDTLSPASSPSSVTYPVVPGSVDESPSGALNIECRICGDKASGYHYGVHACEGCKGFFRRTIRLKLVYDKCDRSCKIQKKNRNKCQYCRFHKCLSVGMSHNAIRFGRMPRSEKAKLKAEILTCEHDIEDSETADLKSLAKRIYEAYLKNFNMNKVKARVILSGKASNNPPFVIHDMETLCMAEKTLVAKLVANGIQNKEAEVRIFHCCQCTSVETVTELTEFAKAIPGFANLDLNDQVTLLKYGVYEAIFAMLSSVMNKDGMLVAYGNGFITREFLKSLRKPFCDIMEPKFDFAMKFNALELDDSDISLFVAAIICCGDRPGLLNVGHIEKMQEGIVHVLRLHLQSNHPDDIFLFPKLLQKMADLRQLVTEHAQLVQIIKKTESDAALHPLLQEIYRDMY
Peroxisome proliferator-activated receptor gamma (Homo sapiens), sequence (P37231 whole entry, looked up): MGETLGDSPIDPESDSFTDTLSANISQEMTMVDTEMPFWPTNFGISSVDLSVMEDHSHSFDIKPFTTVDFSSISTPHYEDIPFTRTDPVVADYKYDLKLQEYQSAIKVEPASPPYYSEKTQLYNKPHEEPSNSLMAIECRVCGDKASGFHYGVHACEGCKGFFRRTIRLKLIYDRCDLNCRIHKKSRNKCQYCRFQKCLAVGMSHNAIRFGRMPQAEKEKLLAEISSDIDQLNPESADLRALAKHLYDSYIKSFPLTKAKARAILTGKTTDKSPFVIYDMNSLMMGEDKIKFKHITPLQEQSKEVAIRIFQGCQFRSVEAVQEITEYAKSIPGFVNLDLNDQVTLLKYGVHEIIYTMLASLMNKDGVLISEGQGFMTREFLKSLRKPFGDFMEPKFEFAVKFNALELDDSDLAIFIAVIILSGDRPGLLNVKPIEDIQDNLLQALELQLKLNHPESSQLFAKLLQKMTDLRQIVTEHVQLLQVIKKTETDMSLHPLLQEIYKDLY
Estrogen receptor (Homo sapiens), sequence (P03372 whole entry, looked up): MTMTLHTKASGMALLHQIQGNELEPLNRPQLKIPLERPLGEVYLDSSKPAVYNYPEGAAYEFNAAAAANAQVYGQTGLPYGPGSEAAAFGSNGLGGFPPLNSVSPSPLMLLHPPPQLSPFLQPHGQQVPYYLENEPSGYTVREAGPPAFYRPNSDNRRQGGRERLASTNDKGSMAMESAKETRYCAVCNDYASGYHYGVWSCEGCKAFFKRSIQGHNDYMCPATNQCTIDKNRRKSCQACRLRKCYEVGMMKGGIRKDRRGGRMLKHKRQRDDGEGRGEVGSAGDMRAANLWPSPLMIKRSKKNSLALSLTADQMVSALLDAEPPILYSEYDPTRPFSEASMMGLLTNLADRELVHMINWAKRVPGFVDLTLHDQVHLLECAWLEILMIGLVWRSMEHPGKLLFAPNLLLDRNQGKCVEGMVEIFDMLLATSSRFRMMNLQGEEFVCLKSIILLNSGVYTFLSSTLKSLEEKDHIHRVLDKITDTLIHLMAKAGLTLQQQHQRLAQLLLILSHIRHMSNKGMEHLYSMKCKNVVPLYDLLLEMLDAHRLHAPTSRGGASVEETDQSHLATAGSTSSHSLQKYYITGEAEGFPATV
Vitamin D3 receptor (Homo sapiens), sequence (P11473 whole entry, looked up): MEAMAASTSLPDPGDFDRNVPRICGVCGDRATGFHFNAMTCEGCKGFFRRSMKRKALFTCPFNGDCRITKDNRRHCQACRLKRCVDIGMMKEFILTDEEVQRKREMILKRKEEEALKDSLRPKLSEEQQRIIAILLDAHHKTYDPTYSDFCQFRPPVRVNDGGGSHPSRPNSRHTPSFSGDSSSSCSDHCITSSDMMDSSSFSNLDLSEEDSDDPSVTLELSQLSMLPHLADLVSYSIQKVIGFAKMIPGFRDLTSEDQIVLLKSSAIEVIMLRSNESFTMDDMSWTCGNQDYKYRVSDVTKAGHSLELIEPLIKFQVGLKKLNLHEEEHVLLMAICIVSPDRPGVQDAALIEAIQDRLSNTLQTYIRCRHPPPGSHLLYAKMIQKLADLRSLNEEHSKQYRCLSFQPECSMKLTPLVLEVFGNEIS

For the molecule `C=Cc1ccccc1Br`, the Potency entry in experiment [1], in [2], in experiment [5], in [8], in experiment [9] and in [17] was “inactive” throughout. The max response was -10.1% in experiment [3]; -4.64% in [7]; 1.9% in [10]; -9.99% (inactive) in experiment [11]; 0.716% (inactive) in experiment [14]; -11.1% (inactive) in experiment [15]. Further, the max response in experiment [16] was -11.7% (inactive); in experiment [18], -0.877% (inactive). The result in experiment [4], in experiment [6] and in [19] was inactive. Besides, the values for the activation in [12] and in experiment [13] were -1.27% (inactive) and 1.62% (inactive), respectively.
For the molecule `O=C(O)c1ccc(C(=O)O)c(C(=O)O)c1`, the Potency entry in [1], in experiment [2], in experiment [20], in [8], in experiment [9] and in experiment [17] was “inactive” in each case. The max response was -62.8% in experiment [3]; -17.6% in [7]; -4.49% in experiment [10]; -4.75% (inactive) in [15]; -0.128% (inactive) in experiment [16]; 0.399% (inactive) in experiment [18]. Moreover, the result in [4] and in experiment [19] was inactive. In addition, the activation in experiment [12] was -0.152% (inactive); in experiment [13] it was 0.771% (inactive).
As to `O=C(O)CCCCCCCCCCC(=O)O`, the Potency entry in experiment [1], in experiment [2], in experiment [5], in [8], in experiment [9] and in [17] was “inactive” in each case. Besides, the max response in experiment [3] is 18.9%; in [7] it was 0.198%; in experiment [10] it was 2.61%; in experiment [11], 7.09% (inactive); in [15] it was -6.19% (inactive); in experiment [16], -10.8% (inactive). For the same molecule, in experiment [18], the max response is 0.83% (inactive). The outcome in experiment [6] and in [19] was inactive. Also, the activation in [12] is -0.986% (inactive); in [13], 3.26% (inactive).
As to `O=C(OCCOCCOC(=O)c1ccccc1)c1ccccc1`, the Potency entry in [1], in experiment [2], in [20], in experiment [5], in experiment [8] and in experiment [9] was “inactive” in each case. For the same molecule, the Potency entry in experiment [17] was “inactive”. Besides, the max response is 59.9% in experiment [3]; -16.7% in [7]; -7.11% in [10]; 4.89% (inactive) in experiment [11]; -0.375% (inactive) in experiment [14]; -6.77% (inactive) in [15]. Moreover, the max response in experiment [16] was -9.08% (inactive); in experiment [18] it was 2.6% (inactive). Besides, the molecule was classed as inactive in experiment [4], in [6] and in [19]. In addition, the activation in [12] is 0.298% (inactive); in [13], 1.92% (inactive).
Consider `C=CC(=O)NC(C)(C)CS(=O)(=O)O`, for which the Potency entry in [1], in experiment [2], in experiment [20], in [5] and in experiment [17] was “inactive” throughout. Also, the max response is 15.1% and -58.6% in [3]; -14.1% and -12.4% in experiment [7]; 6.06% and 6.67% in [10]; -8.43% (inactive) and -30.3% (inactive) in [11]; 2.58% (inactive) and -1.53% (inactive) in experiment [14]; -6.76% (inactive) and -9.12% (inactive) in experiment [15]. For the same molecule, the max response in [16] is -20.6% (inactive) and -8.34% (inactive); in experiment [18] it was -5.7% (inactive) and -3.87% (inactive). The call in experiment [4], in experiment [6] and in experiment [19] was inactive. Further, the activation was -1.64% (inactive) and -0.911% (inactive) in experiment [12]; 1.15% (inactive) and -0.952% (inactive) in experiment [13].
As for `Cc1ccc(S(=O)(=O)N=C=O)cc1`, the Potency entry in experiment [1], in [2], in experiment [20], in experiment [5], in [8] and in [9] was “inactive” each time. Also, the Potency result in experiment [17] was “inactive”. The max response in experiment [3] was 5.8%; in experiment [7] it was 15.4%; in [10], -8.47%; in experiment [11] it was 12.7% (inactive); in [14] it was -0.858% (inactive); in experiment [15], -7.8% (inactive). In experiment [18], the max response was -1.2% (inactive). For the same molecule, the outcome in experiment [4], in experiment [6] and in experiment [19] was inactive. The activation in experiment [12] is -0.506% (inactive); in experiment [13] it was -0.31% (inactive).
